# In paper PMC5540273 (PLoS ONE, 2017):
# “And” between values parts separate entries of the source, which are not always exact repeats. Equal values may be shown once. Read-outs that look alike come from different tables or passages of the source.
# Experiments:
# [1] = test system: PKN1; settings: n = 1
# [2] = test system: PKN2; settings: concentration: 1 μM, replicates: in singlicate; n = 1
# [3] = test system: PLK1; settings: n = 1
# [4] = test system: PLK2; settings: concentration: 1 μM, replicates: in singlicate; n = 1
# [5] = test system: PLK3; settings: concentration: 1 μM, replicates: in singlicate; n = 1
# [6] = test system: PLK4; settings: n = 1
# [7] = test system: PRKCD; settings: concentration: 1 μM, replicates: in singlicate; n = 1
# [8] = test system: PRKCE; settings: n = 1
# [9] = test system: PRKCH; settings: n = 1
# [10] = test system: PRKCI; settings: n = 1
# [11] = test system: PRKCQ; settings: n = 1
# [12] = test system: PRKD1; settings: concentration: 1 μM, replicates: in singlicate; n = 1
# [13] = test system: PRKD2; settings: n = 1
# [14] = test system: PRKD3; settings: n = 1
# [15] = test system: PRKG1; settings: n = 1
# [16] = test system: PRKG2; settings: n = 1
# [17] = test system: T1, PRKR; settings: n = 1
# T1 construct: gene EIF2AK2
# [18] = test system: PRKX; settings: n = 1
# [19] = test system: PRP4; settings: n = 1
# [20] = test system: T2, PYK2; settings: n = 1
# T2 construct: gene PTK2B
# [21] = concentration: 1 μM, replicates: in singlicate
# [22] = concentration: 1 μM,replicates: in singlicate, 1 µM
# 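Note: KINOMEscan kinase panel screen.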
smiles,measurement,setting,value
NC(=O)c1nnc2ccccc2c1N,%Inh,[1]; [21],1%
same,%Inh,[2],38%
same,%Inh,[3]; [21],28%
same,%Inh,[4],8%
same,%Inh,[5],10%
same,%Inh,[6]; [21],19%
same,%Inh,[7],0%
same,%Inh,[8]; [21],15%
same,%Inh,[9]; [21],0%
same,%Inh,[10]; [21],28%
same,%Inh,[11]; [21],3%
same,%Inh,[12],0%
same,%Inh,[13]; [21],53%
same,%Inh,[14]; [21],0%
same,%Inh,[15]; [21],0%
same,%Inh,[16]; [21],14%
same,%Inh,[17]; [21],0%
same,%Inh,[18]; [21],1%
same,%Inh,[19]; [21],0%
same,%Inh,[20]; [21],12%
Cn1ccc2ncnc(Oc3ccc(Nc4nc5ccccc5[nH]4)cc3)c21,%Inh,[1]; [21],0%
same,%Inh,[2],0%
same,%Inh,[3]; [21],0%
same,%Inh,[4],0%
same,%Inh,[5],0%
same,%Inh,[6]; [21],62%
same,%Inh,[7],12%
same,%Inh,[8]; [21],0%
same,%Inh,[9]; [21],13%
same,%Inh,[10]; [21],0%
same,%Inh,[11]; [21],0%
same,%Inh,[12],44%
same,%Inh,[13]; [21],8%
same,%Inh,[14]; [21],0%
same,%Inh,[15]; [21],0%
same,%Inh,[16]; [21],0%
same,%Inh,[17]; [21],0%
same,%Inh,[18]; [21],3%
same,%Inh,[19]; [21],25%
same,%Inh,[20]; [21],41%
Cc1nnc(-c2ccc3occ(-c4ccc(S(C)=O)cc4)c3c2)[nH]1 (centres unmarked),%Inh,[1]; [21],0%
same,%Inh,[2],0%
same,%Inh,[3]; [21],0%
same,%Inh,[4],14%
same,%Inh,[5],7%
same,%Inh,[6]; [21],11%
same,%Inh,[7],13%
same,%Inh,[8]; [21],7%
same,%Inh,[9]; [21],0%
same,%Inh,[10]; [21],0%
same,%Inh,[11]; [21],0%
same,%Inh,[12],0%
same,%Inh,[13]; [21],4%
same,%Inh,[14]; [21],0%
same,%Inh,[15]; [21],0%
same,%Inh,[16]; [21],0%
same,%Inh,[17]; [21],0%
same,%Inh,[18]; [21],51%
same,%Inh,[19]; [21],10%
same,%Inh,[20]; [21],26%
CC(C)(C)c1ccc(C(=O)Nc2cn3cc(-c4cccnc4)ccc3n2)cc1,%Inh,[1]; [21],25%
same,%Inh,[2],22%
same,%Inh,[3]; [21],0%
same,%Inh,[4],16%
same,%Inh,[5],24%
same,%Inh,[6]; [21],15%
same,%Inh,[7],36%
same,%Inh,[8]; [21],4%
same,%Inh,[9]; [21],0%
same,%Inh,[10]; [21],26%
same,%Inh,[11]; [21],22%
same,%Inh,[12],21%
same,%Inh,[13]; [21],14%
same,%Inh,[14]; [21],5%
same,%Inh,[15]; [21],7%
same,%Inh,[16]; [21],26%
same,%Inh,[17]; [21],0%
same,%Inh,[18]; [21],10%
same,%Inh,[19]; [21],22%
same,%Inh,[20]; [21],7%
Cc1cccc(-c2cc(Nc3ccncc3)c3ccccc3n2)n1 [GSK223675],%Inh,[1]; [21],46%
same,%Inh,[2],0%
same,%Inh,[3]; [21],1%
same,%Inh,[4],0%
same,%Inh,[5],0%
same,%Inh,[6]; [21],2%
same,%Inh,[7],0%
same,%Inh,[8]; [21],0%
same,%Inh,[9]; [21],0%
same,%Inh,[10]; [21],17%
same,%Inh,[11]; [21],0%
same,%Inh,[12],91.1%
same,%Inh,[13]; [21],96%
same,%Inh,[14]; [21],100%
same,%Inh,[15]; [21],0%
same,%Inh,[16]; [21],0%
same,%Inh,[17]; [21],0%
same,%Inh,[18]; [21],16%
same,%Inh,[19]; [21],19%
same,%Inh,[20]; [21],14%
Cc1csc(-c2nc(Nc3ccncc3)c3ccccc3n2)n1 [GW869640],%Inh,[1]; [21],0%
same,%Inh,[2],23%
same,%Inh,[3]; [21],51%
same,%Inh,[4],40%
same,%Inh,[5],31%
same,%Inh,[6]; [21],24%
same,%Inh,[7],21%
same,%Inh,[8]; [21],37%
same,%Inh,[9]; [21],0%
same,%Inh,[10]; [21],30%
same,%Inh,[11]; [21],5%
same,%Inh,[12],69%
same,%Inh,[13]; [21],78%
same,%Inh,[14]; [21],71%
same,%Inh,[15]; [21],2%
same,%Inh,[16]; [21],12%
same,%Inh,[17]; [21],33%
same,%Inh,[18]; [21],0%
same,%Inh,[19]; [21],0%
same,%Inh,[20]; [21],0%
O=C(Nc1ccccc1)Nc1cccc(Oc2ccc3nccn3n2)c1,%Inh,[1]; [21],0%
same,%Inh,[2],0%
same,%Inh,[3]; [21],33%
same,%Inh,[4],0%
same,%Inh,[5],0%
same,%Inh,[6]; [21],0%
same,%Inh,[7],16%
same,%Inh,[8]; [21],0%
same,%Inh,[9]; [21],0%
same,%Inh,[10]; [21],21%
same,%Inh,[11]; [21],10%
same,%Inh,[12],0%
same,%Inh,[13]; [21],7%
same,%Inh,[14]; [21],0%
same,%Inh,[15]; [21],4%
same,%Inh,[16]; [21],0%
same,%Inh,[17]; [21],0%
same,%Inh,[18]; [21],0%
same,%Inh,[19]; [21],26%
same,%Inh,[20]; [21],60%
COc1ccc(Nc2nccc(NCCNC(=O)Nc3ccccc3F)n2)cc1 [GSK1379901],%Inh,[1]; [21],16%
same,%Inh,[2],0%
same,%Inh,[3]; [21],0%
same,%Inh,[4],0%
same,%Inh,[5],0%
same,%Inh,[6]; [21],0%
same,%Inh,[7],0%
same,%Inh,[8]; [21],19%
same,%Inh,[9]; [21],19%
same,%Inh,[10]; [21],23%
same,%Inh,[11]; [21],0%
same,%Inh,[12],0%
same,%Inh,[13]; [21],83%
same,%Inh,[14]; [21],0%
same,%Inh,[15]; [21],8%
same,%Inh,[16]; [21],0%
same,%Inh,[17]; [21],1%
same,%Inh,[18]; [21],5%
same,%Inh,[19]; [21],14%
same,%Inh,[20]; [21],8%
CSc1nn2c(=O)cc(N3CCOCC3)nc2n1Cc1cccc(C(F)(F)F)c1C [GSK2363608],%Inh,[1]; [22],14% and 0%
same,%Inh,[2],0%
same,%Inh,[3]; [22],25% and 8%
same,%Inh,[4],0%
same,%Inh,[5],0%
same,%Inh,[6]; [22],11% and 0%
same,%Inh,[7],0%
same,%Inh,[8]; [22],18% and 0%
same,%Inh,[9]; [22],20% and 0%
same,%Inh,[10]; [22],13% and 18%
same,%Inh,[11]; [22],0% and 66%
same,%Inh,[12],0%
same,%Inh,[13]; [22],7% and 4%
same,%Inh,[14]; [22],21% and 0%
same,%Inh,[15]; [22],39% and 1%
same,%Inh,[16]; [22],16% and 0%
same,%Inh,[17]; [22],5% and 0%
same,%Inh,[18]; [22],36% and 0%
same,%Inh,[19]; [22],32% and 12%
same,%Inh,[20]; [22],0% and 17%
Cc1cccc(-c2nc(-c3ccc(S(C)(=O)=O)cc3)sc2-c2ccnc(NCCc3ccccc3)c2)c1,%Inh,[1]; [21],6%
same,%Inh,[2],13%
same,%Inh,[3]; [21],0%
same,%Inh,[4],5%
same,%Inh,[5],0%
same,%Inh,[6]; [21],7%
same,%Inh,[7],8%
same,%Inh,[8]; [21],0%
same,%Inh,[9]; [21],14%
same,%Inh,[10]; [21],6%
same,%Inh,[11]; [21],26%
same,%Inh,[12],1%
same,%Inh,[13]; [21],0%
same,%Inh,[14]; [21],0%
same,%Inh,[15]; [21],20%
same,%Inh,[16]; [21],20%
same,%Inh,[17]; [21],0%
same,%Inh,[18]; [21],0%
same,%Inh,[19]; [21],9%
same,%Inh,[20]; [21],4%
